Results as given in PubChem BioAssay (NCATS).
“And” between values parts separate entries of the source, which are not always exact repeats. Equal values may be shown once. Results filed as inconclusive are left out. The source made the active and inactive calls. Unless noted, the call rests on the fitted dose curve; in most records, active means well fitted curve in the direction sought with a large enough effect; inconclusive means small, poorly fitted or top-dose-only effect, or another doubt; inactive means no such curve, though single readings can be large; an effect the other way counts as inactive or inconclusive.

What was measured:
[1] = tested on: Zika virus NS2B-NS3 protease; assay: Primary screen GU AMC qHTS for Zika virus inhibitors (AID 1347154); further: nearly all actives have a fitted effect of over 70% in size; further: potency means the concentration at half of the fitted maximal effect;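 on activity change, negative = inhibition: 0% = no-inhibitor control and -100% = no-enzyme control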
Method in brief: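 Unlinked Zika NS2B hydrophilic domain/NS3 protease domain noncovalent complex (25 nM final) in 10 mM Tris-HCl pH 8.0, 0.01% Tween 20, with AMC peptide substrate. Fluorescence (ex 340, em 450 nm) change over 15 min, room temperature; percent inhibition fitted to 4-parameter Hill equation.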

[2] = molecular target: Nucleoprotein (Lymphocytic choriomeningitis virus (strain Armstrong)) (UniProt P09992); assay: qHTS for Inhibitors of the Functional Ribonucleoprotein Complex (vRNP) of Lymphocytic Choriomeningitis Arenaviruses (LCMV): LCMV Primary Screen - GLuc reporter signal (AID 1347086; calls by dose curve; further: series mostly up to about 57 µM; on the % scale 0 is the no-effect control and ±100 the full control effect; nearly all actives have a fitted effect of over 70% in size)
[3] = molecular target: Metallo-beta-lactamase type 2 (Klebsiella pneumoniae) (UniProt C7C422); assay: qHTS to identify inhibitors of the New Delhi Metallo-beta-lactamase (NDM): assay validation screen against the NCATS LOPAC Collection (AID 1794843);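 further: nitrocefin turnover by NDM-1 measured as 485 nm absorbance at plateau; series mostly up to about 38 µM; on the % scale 0 is the no-effect control and ±100 the full control effect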
Chain of Metallo-beta-lactamase type 2 (Klebsiella pneumoniae) (C7C422 whole entry, looked up): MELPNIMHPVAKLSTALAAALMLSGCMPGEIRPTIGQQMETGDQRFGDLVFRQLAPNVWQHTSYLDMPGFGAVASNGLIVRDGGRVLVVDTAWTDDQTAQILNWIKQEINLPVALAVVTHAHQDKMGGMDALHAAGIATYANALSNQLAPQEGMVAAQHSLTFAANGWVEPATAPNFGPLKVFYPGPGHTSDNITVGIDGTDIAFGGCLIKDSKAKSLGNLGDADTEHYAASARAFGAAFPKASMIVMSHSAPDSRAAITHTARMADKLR
Method in brief: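 NDM-1 at 2 nM final in 50 mM HEPES pH 7.0 with 1 uM ZnSO4 and 0.01% Tween20 was preincubated with library compounds in DMSO. Nitrocefin (50 uM stock) was then added, and absorbance at 485 nm was read at the kinetic plateau.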

[4] = molecular target: Cytochrome P450 1A2 (Homo sapiens) (UniProt P05177); assay: p450-cyp1a2 (AID 410; calls by dose curve; further: potency means the concentration at half of the fitted maximal effect)
Chain of Cytochrome P450 1A2 (Homo sapiens) (P05177 whole entry, looked up): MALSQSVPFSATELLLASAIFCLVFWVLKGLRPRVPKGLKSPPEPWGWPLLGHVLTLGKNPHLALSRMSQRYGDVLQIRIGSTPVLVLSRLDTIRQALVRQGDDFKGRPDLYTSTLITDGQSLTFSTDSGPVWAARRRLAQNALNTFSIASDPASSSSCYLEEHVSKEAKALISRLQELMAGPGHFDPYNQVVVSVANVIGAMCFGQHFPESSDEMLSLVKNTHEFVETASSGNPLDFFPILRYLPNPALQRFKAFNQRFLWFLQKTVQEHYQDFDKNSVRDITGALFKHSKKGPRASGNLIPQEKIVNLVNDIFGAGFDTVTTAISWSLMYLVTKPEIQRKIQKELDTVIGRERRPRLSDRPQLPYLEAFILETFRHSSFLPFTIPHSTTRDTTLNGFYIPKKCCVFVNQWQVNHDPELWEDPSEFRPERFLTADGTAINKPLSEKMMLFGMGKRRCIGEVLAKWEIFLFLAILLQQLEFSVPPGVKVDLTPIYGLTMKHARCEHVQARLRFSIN
Method in brief: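 Human CYP1A2 (20nM) demethylated Luciferin-ME at its Km (100uM) in 100mM KPO4. After 10 min compound preincubation, NADPH regeneration ran the reaction 60 min at room temperature. Luciferin was read by luminescence, normalized to 57 uM furafylline.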

[5] = molecular target: Glucocorticoid receptor (Homo sapiens) (UniProt P04150); assay: GR-GFP Redistribution (AID 450;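 active means compounds whose dose series gives a full or clear partial fitted curve of increased nuclear translocation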; further: potency means the concentration at half of the fitted maximal effect); conditions: U2OS GR-GFP nuclear translocation, laser cytometry, 2 h
Chain of Glucocorticoid receptor (Homo sapiens) (P04150 whole entry, looked up, the tested form may be a part): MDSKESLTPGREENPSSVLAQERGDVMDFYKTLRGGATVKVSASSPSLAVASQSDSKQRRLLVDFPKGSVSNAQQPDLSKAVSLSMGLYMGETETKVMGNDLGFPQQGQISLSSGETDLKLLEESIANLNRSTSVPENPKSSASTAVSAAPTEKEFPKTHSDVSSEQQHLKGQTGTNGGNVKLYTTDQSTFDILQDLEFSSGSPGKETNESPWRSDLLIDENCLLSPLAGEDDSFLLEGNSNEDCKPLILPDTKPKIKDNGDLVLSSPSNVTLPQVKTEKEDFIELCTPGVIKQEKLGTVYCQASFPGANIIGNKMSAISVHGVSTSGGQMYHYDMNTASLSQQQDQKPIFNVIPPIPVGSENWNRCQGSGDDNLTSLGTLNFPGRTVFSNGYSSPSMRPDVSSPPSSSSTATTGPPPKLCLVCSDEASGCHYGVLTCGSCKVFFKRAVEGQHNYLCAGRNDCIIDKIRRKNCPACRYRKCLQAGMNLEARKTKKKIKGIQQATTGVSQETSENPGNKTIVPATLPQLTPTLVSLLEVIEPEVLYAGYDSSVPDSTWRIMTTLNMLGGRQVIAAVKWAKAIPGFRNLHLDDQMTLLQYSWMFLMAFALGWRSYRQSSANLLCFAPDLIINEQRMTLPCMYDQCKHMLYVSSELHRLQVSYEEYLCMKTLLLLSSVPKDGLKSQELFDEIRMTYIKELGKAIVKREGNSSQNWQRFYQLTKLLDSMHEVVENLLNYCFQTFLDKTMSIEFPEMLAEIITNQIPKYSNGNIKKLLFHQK

[6] = molecular target: Glucocorticoid receptor (Homo sapiens) (UniProt P04150); assay: GR-EFC Redistribution (AID 451; calls by dose curve; further: potency means the concentration at half of the fitted maximal effect); conditions: CHO-K1 GR-EFC translocation, beta-gal luminescence, 2 h
Method in brief: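 CHO-K1 cells stably expressing nuclear-localized β-gal enzyme acceptor and GR fused C-terminally to the enzyme donor fragment; ligand-driven nuclear translocation restores β-gal by complementation. Compounds titrated up to 46 uM final, 2 h at 37 °C; luminescence read.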

[7] = molecular target: Mitogen-activated protein kinase 10 (Mus musculus) (UniProt Q61831); assay: JNK3 AlphaScreen Assay (AID 530; active means well fitted curve in either direction with a large enough effect, not every such curve was filed as active;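 further: kinase came from lysate of stimulated human HepG2 cells; signal reports phosphorylation of biotinylated GST-cJun 1-79 at Ser73 with 10 µM ATP; series mostly up to about 57 µM; on the % scale 0 is the no-effect control and ±100 the full control effect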)
Method in brief: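 JNK3 came from HepG2 lysates pre-activated with IL-1beta and TNF-alpha and phosphorylated biotinylated GST-cJun (1-79) at 10 uM ATP, pH 7.6, room temperature. Compounds were titrated. AlphaScreen signal used anti-phospho-cJun (Ser73) antibody.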

[8] = molecular target: 3',5'-cyclic-AMP phosphodiesterase 4B (Homo sapiens) (UniProt Q07343); assay: qHTS Assay for Inhibitors of PDE-IV (AID 607; active means well fitted activation curve with a large enough effect in the main read-out, with a control signal flat, not every such curve was filed as active; further: % of control where 0% means no effect)
Chain of 3',5'-cyclic-AMP phosphodiesterase 4B (Homo sapiens) (Q07343 whole entry, looked up): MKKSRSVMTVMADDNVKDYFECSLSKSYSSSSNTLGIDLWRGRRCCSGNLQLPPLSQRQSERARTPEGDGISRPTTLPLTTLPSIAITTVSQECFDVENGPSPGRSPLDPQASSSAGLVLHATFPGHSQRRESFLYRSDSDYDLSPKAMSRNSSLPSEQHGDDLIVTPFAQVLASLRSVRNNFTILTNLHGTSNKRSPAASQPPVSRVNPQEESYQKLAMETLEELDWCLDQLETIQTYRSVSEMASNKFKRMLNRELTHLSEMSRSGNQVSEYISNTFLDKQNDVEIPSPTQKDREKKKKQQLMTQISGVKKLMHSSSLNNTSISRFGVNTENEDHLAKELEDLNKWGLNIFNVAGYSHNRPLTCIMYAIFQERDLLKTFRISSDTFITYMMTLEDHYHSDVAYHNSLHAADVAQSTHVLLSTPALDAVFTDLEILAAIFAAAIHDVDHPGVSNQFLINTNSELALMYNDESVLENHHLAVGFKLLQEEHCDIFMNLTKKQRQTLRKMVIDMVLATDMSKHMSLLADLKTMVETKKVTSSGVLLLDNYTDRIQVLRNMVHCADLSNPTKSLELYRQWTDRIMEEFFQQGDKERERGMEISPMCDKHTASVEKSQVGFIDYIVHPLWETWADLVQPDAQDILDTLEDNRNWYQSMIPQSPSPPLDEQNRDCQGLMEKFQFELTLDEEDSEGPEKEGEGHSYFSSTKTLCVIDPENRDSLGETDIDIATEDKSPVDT
Method in brief: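 ACTOne HEK293 cells carry a modified cAMP-gated CNG channel and express endogenous PDE4; plated 1000 cells/well, compounds up to 22.9 uM final. Membrane-potential dye fluorescence (ex 535/em 590) was read; parental cells received 10 uM forskolin + 100 uM RO 20-1724.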

[9] = molecular target: Cytochrome P450 2C9 (Homo sapiens) (UniProt P11712); assay: qHTS Assay for Inhibitors and Substrates of Cytochrome P450 2C9 (AID 883); further: potency means the concentration at half of the fitted maximal effect; nearly all actives have a fitted effect of over 60% in size
Chain of Cytochrome P450 2C9 (Homo sapiens) (P11712 whole entry, looked up): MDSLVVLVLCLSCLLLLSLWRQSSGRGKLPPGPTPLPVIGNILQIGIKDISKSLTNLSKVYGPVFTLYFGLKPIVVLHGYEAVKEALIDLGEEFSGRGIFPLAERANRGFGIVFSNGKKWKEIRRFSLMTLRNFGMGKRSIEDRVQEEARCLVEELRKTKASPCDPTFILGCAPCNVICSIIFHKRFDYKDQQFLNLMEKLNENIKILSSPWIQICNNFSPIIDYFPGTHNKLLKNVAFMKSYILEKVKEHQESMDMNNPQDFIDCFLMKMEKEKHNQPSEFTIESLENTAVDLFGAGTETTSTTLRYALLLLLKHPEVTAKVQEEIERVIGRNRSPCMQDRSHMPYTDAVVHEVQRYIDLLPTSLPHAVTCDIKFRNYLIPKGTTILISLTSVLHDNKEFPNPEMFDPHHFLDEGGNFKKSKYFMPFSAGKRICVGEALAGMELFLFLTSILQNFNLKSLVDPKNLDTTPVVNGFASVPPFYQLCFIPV
Method in brief: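 A luminogenic readout tracked human CYP2C9 (10nM) converting deoxyluciferin (100uM, at KM) in 25mM KPO4 during 60 min at 37C with regenerated NADPH. Values normalized to 57uM sulphaphenazole as complete inhibition.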

[10] = molecular target: Cytochrome P450 3A4 (Homo sapiens) (UniProt P08684); assay: qHTS Assay for Activators of Cytochrome P450 3A4 (AID 885); further: nearly all actives have a fitted effect of over 65% in size
Chain of Cytochrome P450 3A4 (Homo sapiens) (P08684 whole entry, looked up): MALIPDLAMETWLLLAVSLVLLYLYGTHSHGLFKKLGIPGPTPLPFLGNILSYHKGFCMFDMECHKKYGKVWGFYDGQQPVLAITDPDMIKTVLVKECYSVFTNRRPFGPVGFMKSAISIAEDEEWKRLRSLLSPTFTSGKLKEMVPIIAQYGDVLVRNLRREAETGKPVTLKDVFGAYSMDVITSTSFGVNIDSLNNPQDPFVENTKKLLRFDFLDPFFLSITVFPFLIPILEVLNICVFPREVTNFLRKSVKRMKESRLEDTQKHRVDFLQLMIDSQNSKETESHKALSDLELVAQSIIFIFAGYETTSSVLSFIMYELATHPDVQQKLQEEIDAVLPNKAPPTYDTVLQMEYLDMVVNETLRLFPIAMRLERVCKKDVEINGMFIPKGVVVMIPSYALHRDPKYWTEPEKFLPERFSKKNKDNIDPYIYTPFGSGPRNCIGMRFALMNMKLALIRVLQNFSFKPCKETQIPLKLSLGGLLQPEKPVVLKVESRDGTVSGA
Method in brief: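 20nM CYP3A4 + 25uM Luciferin-PPXE (=KM), 200mM KPO4; cpd 10 min RT; NADPH regen, 60 min RT; stop w/ detection buffer, 20 min; luminescence. Normalized to 57 uM ketoconazole.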

[11] = molecular target: Ubiquitin carboxyl-terminal hydrolase 1 (Homo sapiens) (UniProt O94782); assay: Inhibitors of USP1/UAF1: Pilot qHTS (AID 504865);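 further: rhodamine fluorescence freed from ubiquitin-rhodamine substrate followed over time; top concentration of the series differs between compounds; on the % scale 0 is the no-effect control and ±100 the full control effect; nearly all actives have a fitted effect of over 35% in size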
Method in brief: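 USP1/UAF1 complex at 1 nM preincubated 15 min at room temperature with compound, then Ub-Rho substrate added at 150 nM final. Fluorescence (480/540 nm) read kinetically in 50 mM HEPES pH 7.8, 0.5 mM EDTA, 1 mM TCEP, 0.1 mg/ml BSA, 0.01% Tween-20.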

[12] = molecular target: DNA dC->dU-editing enzyme APOBEC-3G (Homo sapiens) (UniProt Q9HC16); assay: qHTS for inhibitors of Vif-A3G interactions: Validation (AID 588379); further: 0% is about no effect
Chain of DNA dC->dU-editing enzyme APOBEC-3G (Homo sapiens) (Q9HC16 whole entry, looked up): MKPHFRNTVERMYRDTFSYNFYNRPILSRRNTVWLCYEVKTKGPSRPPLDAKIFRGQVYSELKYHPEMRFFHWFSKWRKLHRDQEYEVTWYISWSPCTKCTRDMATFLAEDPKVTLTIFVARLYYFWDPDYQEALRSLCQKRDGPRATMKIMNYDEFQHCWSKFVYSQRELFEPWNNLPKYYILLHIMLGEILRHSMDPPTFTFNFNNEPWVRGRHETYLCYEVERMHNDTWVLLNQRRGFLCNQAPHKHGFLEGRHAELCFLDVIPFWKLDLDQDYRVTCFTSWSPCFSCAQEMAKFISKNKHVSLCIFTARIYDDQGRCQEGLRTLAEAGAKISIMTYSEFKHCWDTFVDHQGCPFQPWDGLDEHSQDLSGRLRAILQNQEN
Method in brief: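 HeLa cells stably expressing Vif and A3G-eYFP, 700 cells/well, incubated overnight at 37 deg C, then exposed to compound overnight at 37 deg C. Inhibition of Vif-mediated degradation read as increased yellow fluorescence (Ex 488/Em 500-530) by laser-scanning cytometry.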

Furin (Homo sapiens) = Furin (Homo sapiens) (UniProt P09958); assay: Furin counterscreen qHTS for Zika virus inhibitors (AID 1347149); further: nearly all actives have a fitted effect of over 70% in size; further: potency means the concentration at half of the fitted maximal effect;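 on activity change, negative = inhibition: purified recombinant full-length human furin enzyme at 5 nM; fluorescence gain from furin cutting a BOC-RVRR-AMC peptide substrate over 15 min; top concentration of the series differs between compounds; plate controls were no-inhibitor control for no effect and no-enzyme control for full effect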
Chain of Furin (Homo sapiens) (P09958 whole entry, looked up): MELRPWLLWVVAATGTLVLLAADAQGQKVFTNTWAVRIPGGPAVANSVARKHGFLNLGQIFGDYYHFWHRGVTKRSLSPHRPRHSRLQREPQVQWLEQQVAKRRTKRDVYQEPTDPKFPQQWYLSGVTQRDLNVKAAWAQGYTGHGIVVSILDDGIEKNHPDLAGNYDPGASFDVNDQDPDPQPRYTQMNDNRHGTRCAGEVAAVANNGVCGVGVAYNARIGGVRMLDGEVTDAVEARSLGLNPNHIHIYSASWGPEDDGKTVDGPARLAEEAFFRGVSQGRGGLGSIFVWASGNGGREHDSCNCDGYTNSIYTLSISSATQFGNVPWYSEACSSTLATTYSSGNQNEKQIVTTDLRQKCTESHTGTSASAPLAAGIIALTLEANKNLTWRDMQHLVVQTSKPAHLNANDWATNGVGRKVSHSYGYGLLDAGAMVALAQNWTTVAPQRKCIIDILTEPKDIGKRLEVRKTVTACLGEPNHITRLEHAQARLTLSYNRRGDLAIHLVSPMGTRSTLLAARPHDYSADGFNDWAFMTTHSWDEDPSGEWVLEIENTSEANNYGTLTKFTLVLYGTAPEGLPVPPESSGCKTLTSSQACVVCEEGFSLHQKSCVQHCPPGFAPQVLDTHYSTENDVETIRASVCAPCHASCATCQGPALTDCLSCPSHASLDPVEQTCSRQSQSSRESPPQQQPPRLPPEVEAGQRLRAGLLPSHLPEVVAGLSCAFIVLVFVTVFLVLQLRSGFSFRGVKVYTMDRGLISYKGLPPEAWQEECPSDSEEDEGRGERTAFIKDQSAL
Method in brief: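 Fluorogenic cleavage of BOC-RVRR-AMC (2 microM final, Km ~15 µM) was monitored (ex 340, em 450 nm) at 37C after 15 min RT preincubation of 5 nM furin with compounds in HEPES pH 7.0 buffer with CaCl2 and Triton X-100. Percent inhibition was fitted to a 4-parameter Hill curve.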

[13] = tested on: Zika virus NS2B-NS3 protease (linked construct); assay: Confirmatory screen NINDS AMC qHTS for Zika virus inhibitors (AID 1347152); further: potency means the concentration at half of the fitted maximal effect; nearly all actives have a fitted effect of over 70% in size
Method in brief: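 Linked NS2B-NS3 protease, 1 nM, in 10 mM Tris-HCl pH 8.0, 0.01% Tween 20; compounds preincubated 15 min at room temperature. Nle-KRR-AMC 10 microM (Km 18.3 µM); 15-min fluorescence change (340/450 nm) fitted to 4-parameter Hill.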

[14] = tested on: Zika virus NS2B-NS3 protease (unlinked complex); assay: Confirmatory screen GU AMC qHTS for Zika virus inhibitors (AID 1347153)
Method in brief: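 Noncovalent NS2B hydrophilic domain/NS3 protease complex (25 nM) in 10 mM Tris-HCl pH 8.0, 0.01% Tween 20 was preincubated 15 min at room temperature with compounds. Then 10 µM AMC substrate (Km 18.3 µM) was added; fluorescence was read over 15 min and fitted to a 4-parameter Hill equation.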

[15] = Confirmatory screen NINDS Rhodamine qHTS for Zika virus inhibitors (AID 1347161); further: nearly all actives have a fitted effect of over 60% in size; further: potency means the concentration at half of the fitted maximal effect;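 on activity change, negative = inhibition: purified Zika NS2B-NS3 protease with linked NS2B cofactor domain and Rhodamine110 peptide substrate; series mostly up to about 110 µM; plate controls were no-inhibitor control for no effect and no-enzyme control for full effect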
Method in brief: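 Purified linked NS2B-NS3 protease (NS2B hydrophilic domain joined to NS3 protease by flexible linker), 25 nM in 10 mM Tris-HCl pH 8.0, 0.01% Tween 20. Compounds titrated, 15 min preincubation at room temperature; 1.5 microM Rhodamine110 substrate, FITC fluorescence change over 15 min.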

[16] = Vero cells viability qHTS for Zika virus inhibitors (AID 1347167); further: on the % scale 0 is the no-effect control and ±100 the full control effect
Method in brief: (§1)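 Counter-screen for cytotoxicity of hits from NS2B-NS3 protease qHTS. Overnight-attached cells (2.5 x 10^5 cells/mL, DMEM/4% FBS) were dosed in titration, incubated 24 to 48 hours, then assayed by CellTiter Glo.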

[17] = HepG2 cells viability qHTS for Zika virus inhibitors (AID 1347168); further: on the % scale 0 is the no-effect control and ±100 the full control effect
Method in brief: as §1

[18] = Tertiary RLuc qRT-PCR qHTS assay for Zika virus inhibitors (AID 1347169); further: top concentration of the series differs between compounds; on the % scale 0 is the no-effect control and ±100 the full control effect; nearly all actives have a fitted effect of over 55% in size
Method in brief: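 Vero cells (1,000/well) infected with recombinant ZIKV-RLuc (Cambodian) at MOI 1-2 after compound addition, 48-72 hrs at 37 degrees C. Live-cell Renilla luciferase substrate added; luminescence read after 1-1.5 hrs.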

[19] = tested on: Zika virus NS2B-NS3 protease (linked construct); assay: 384 well plate NINDS Rhodamine confirmatory qHTS for Zika virus inhibitors (AID 1347164);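 further: fluorescence from protease cleavage of Ac-LKRR-rhodamine 110 substrate; top concentration of the series differs between compounds; plate controls were no-inhibitor control for no effect and no-enzyme control for full effect; nearly all actives have a fitted effect of over 65% in size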
Method in brief: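 Linked NS2B-NS3 protease (final 5, 30 or 60 nM) preincubated ~15 minutes with compounds, then 10 microM Ac-LKRR-Rhodamine 110 added. Fluorescence (485/538 nm) read after 25 minutes at room temperature, normalized to no-enzyme and no-inhibitor controls.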

[20] = Primary qHTS for small molecule stabilizers of the endoplasmic reticulum resident proteome: Secreted ER Calcium Modulated Protein (SERCaMP) assay (AID 1508630); further: on the % scale 0 is the no-effect control and ±100 the full control effect
Method in brief: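 GLuc-SERCaMP-expressing SH-SY5Y cells, pretreated 16 h with compound, are challenged with thapsigargin to empty ER calcium stores; after 4 h, coelenterazine is added directly to the medium and luminescence is imaged.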

[21] = Confirmatory qHTS for small molecule stabilizers of the endoplasmic reticulum resident proteome: Secreted ER Calcium Modulated Protein (SERCaMP) assay (AID 1508628); further: potency means the concentration at half of the fitted maximal effect; nearly all actives have a fitted effect of over 40% in size
Method in brief: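 We seeded SH-SY5Y-GLuc-SERCaMP cells, added compounds (three concentrations in the primary run, eleven up to 76.6 uM in confirmation), incubated 16 h, depleted ER calcium with thapsigargin, and read luciferase 4 h later.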

CCCCC/C=C\C/C=C\C/C=C\C/C=C\CCCCCC(=O)NCCO
inactive: activity change, negative = inhibition [1] 3.5% [at 6.83 µM]

Cc1c(C(=O)c2cccc3ccccc23)c2cccc3c2n1[C@@H](CN1CCOCC1)CO3
inactive: Potency [1]

C/C=C/CC(C)C(O)C1C(=O)NC(CC)C(=O)N(C)CC(=O)N(C)C(CC(C)C)C(=O)NC(C(C)C)C(=O)N(C)C(CC(C)C)C(=O)NC(C)C(=O)NC(C)C(=O)N(C)C(CC(C)C)C(=O)N(C)C(CC(C)C)C(=O)N(C)C(C(C)C)C(=O)N1C (stereo not drawn)
inactive: Potency [2] | outcome [3]

Clc1cncc(N2CCNCC2)n1
inactive: Potency [5] > 46 µM | Potency [6] > 46 µM | outcome [7] | Potency [8] | Potency [10] | Potency [11] | Potency [12] | Potency [14] | Potency [15] | Potency [16] | Potency [17] | Potency [18]
active: Potency [4] 2 µM | Potency [9] 2 µM | Potency (Furin (Homo sapiens)) 24.1 µM and 10.8 µM | Potency [13] 24.1 µM and 8.57 µM | Potency [1] 15 µM

Ic1cncc(OC[C@@H]2CCN2)c1
inactive: Potency [5] > 46 µM | Potency [6] > 46 µM | outcome [7] | Potency [8] | Potency [12] | Potency (Furin (Homo sapiens)) | Potency [14] | Potency [19] | Potency [16] | Potency [17] | Potency [18] | Potency [20]
active: Potency [4] 0.398 µM | Potency [15] 34.9 µM

CCC(Oc1ccc(Cl)cc1)C(=O)OC1CC2CCC(C1)N2C (stereo not drawn)
active: Potency [21] 8.91 µM
inactive: Potency [1]

C=CCN1CCC2(C)c3cc(O)ccc3CC1[C@@H]2C (stereo partly drawn)
inactive: Potency [1]
